Results filed as inconclusive are left out. Active and inactive are the calls of the source. Unless noted, the call rests on the fitted dose curve; in most records, active means well fitted curve in the direction sought with a large enough effect in the repeat runs; inconclusive means weak or mixed curves; inactive means no such curve, though single readings can be large; an effect the other way counts as inactive or inconclusive.
Legend:
[1] = qHTS assay to identify small molecule agonists of the estrogen receptor alpha (ER-alpha) signaling pathway in the presence of an antagonist - cell viability counter screen (AID 1259386);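 further: series mostly up to about 92 µM; cells exposed to compounds for 22 h at 37 °C before the viability read; nearly all actives have a fitted effect of over 30% in size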
How it was run: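 Fluorescent CellTiter-Fluor viability signal from VM7Luc4E2 cells, with the reagent added during the final hour of a 22hr compound exposure at 37C in the presence of 10.0nM ICI-182,780.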

[2] = biological target: Progesterone receptor (Homo sapiens) (UniProt P06401); test: qHTS assay to identify small molecule agonists of the progesterone receptor (PR) signaling pathway (AID 1346784; calls by dose curve; further: nearly all actives have a fitted effect of over 30% in size; further: potency means the concentration at half of the fitted maximal effect)
How it was run: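 PR-UAS-bla HEK 293T cells (beta-lactamase reporter under UAS) in 2% charcoal-stripped FBS, dosed with 23 nL compound after 6 hr, incubated 16hr at 37C. LiveBLAzer B/G FRET substrate added, fluorescence read after 2 hours.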

[3] = biological target: Progesterone receptor (Homo sapiens) (UniProt P06401); test: qHTS assay to identify small molecule antagonists of the progesterone receptor (PR) signaling pathway (AID 1346795; active means well fitted inhibition curve with a large enough effect in the signal ratio in the repeat runs, not every such curve was filed as active; the % refers to the signal ratio)
How it was run: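 PR-UAS-bla HEK293T cells with beta-lactamase reporter under UAS control, in 2% charcoal-stripped FBS, treated with compounds plus 1 nM promegestone (R5020, final) for 16 hr at 37C. Read-out: FRET beta-lactamase substrate fluorescence after 2 hr at room temperature.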

[4] = qHTS assay to identify small molecule antagonists of the progesterone receptor (PR) signaling pathway - cell viability counter screen (AID 1346798); further: series mostly up to about 92 µM; nearly all actives have a fitted effect of over 50% in size
How it was run: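 PR-UAS-bla HEK293T cells, 3,000/well in 2% charcoal-stripped FBS medium, dosed with compounds plus R5020 agonist and incubated 16 h at 37C. Viability then measured in the same wells by CellTiter-Glo luminescence after 30 min at RT.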

[5] = qHTS assay to identify small molecule agonists of the progesterone receptor (PR) signaling pathway - cell viability counter screen (AID 1346799; calls by dose curve; further: nearly all actives have a fitted effect of over 45% in size)
How it was run: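 Counter screen in the PR-UAS-bla HEK293T wells (2% charcoal-stripped FBS, 16 h compound exposure at 37 C) after the bla read. CellTiter-Glo added, 30 min at room temperature, luminescence read as cell viability.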

[6] = qHTS assay to identify small molecule antagonists of the TGF-beta/Smad signaling pathway - cell viability counter screen (AID 1346824); further: nearly all actives have a fitted effect of over 50% in size
How it was run: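 SBE-bla HEK 293T cells were plated overnight at 37 C, then given compounds in DMSO plus TGF-beta1 (added as 0.25 ng/mL solution) for 5 hr. After the bla read, CellTiter-Glo was added to the same wells and luminescence read after 30 min at room temperature.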

[7] = qHTS assay to identify small molecule agonists of the TGF-beta/Smad signaling pathway - cell viability counter screen (AID 1346829); further: top concentration of the series differs between compounds; nearly all actives have a fitted effect of over 45% in size
How it was run: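 HEK 293T SBE-bla line, 5 hr compound exposure at 37 C, multiplexed CellTiter-Glo viability read by luminescence.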

[8] = qHTS assay to identify small molecule agonists of the TGF-beta/Smad signaling pathway (AID 1346859; active means well fitted activation curve with a large enough effect in the signal ratio in the repeat runs, not every such curve was filed as active; the % refers to the signal ratio; further: series mostly up to about 77 µM)
How it was run: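 SBE-bla HEK293T cells plated overnight, then compound exposure for 5 h at 37 C. Beta-lactamase reporter read with LiveBLAzer B/G FRET substrate after 2 h at room temperature, fluorescence at 405 nm excitation, 460/530 nm emission.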

[9] = biological target: Thyrotropin-releasing hormone receptor (Homo sapiens) (UniProt P34981); test: qHTS assay to identify small molecule antagonists of the thyrotropin-releasing hormone receptor (TRHR) signaling pathway (AID 1346877; active means well fitted inhibition curve with a large enough effect in the repeat runs, not every such curve was filed as active; further: series mostly up to about 51 µM)
How it was run: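 In this cell-based calcium flux format, HEK293 cells expressing TRHR received test compound for 5 min before the agonist TRH (1 nM final). Dye loading lasted 2 h at 37 °C.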

[10] = biological target: Thyrotropin-releasing hormone receptor (Homo sapiens) (UniProt P34981); test: qHTS assay to identify small molecule agonists of the thyrotropin-releasing hormone receptor (TRHR) signaling pathway (AID 1346891; calls by dose curve; further: series mostly up to about 58 µM)
How it was run: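 HEK293 cells expressing TRHR plated 18 h at 37 C/5% CO2, calcium dye-loaded 2 h at 37 C, then compound added (agonist mode); kinetic calcium fluorescence read 3 min at 1 s intervals; 15 concentrations in triplicate.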

Measured: Potency

Sequence of Thyrotropin-releasing hormone receptor (Homo sapiens) (P34981 whole entry, looked up): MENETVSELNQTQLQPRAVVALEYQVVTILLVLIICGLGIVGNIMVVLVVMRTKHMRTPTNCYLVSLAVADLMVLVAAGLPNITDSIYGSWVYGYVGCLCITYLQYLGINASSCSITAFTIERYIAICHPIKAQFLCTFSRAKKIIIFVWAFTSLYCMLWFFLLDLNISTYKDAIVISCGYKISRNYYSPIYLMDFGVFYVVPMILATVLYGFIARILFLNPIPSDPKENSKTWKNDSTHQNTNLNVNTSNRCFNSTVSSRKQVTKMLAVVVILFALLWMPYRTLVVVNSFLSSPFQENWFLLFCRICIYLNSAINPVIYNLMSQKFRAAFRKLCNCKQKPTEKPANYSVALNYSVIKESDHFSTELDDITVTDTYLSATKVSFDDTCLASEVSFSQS
Sequence of Progesterone receptor (Homo sapiens) (P06401 whole entry, looked up): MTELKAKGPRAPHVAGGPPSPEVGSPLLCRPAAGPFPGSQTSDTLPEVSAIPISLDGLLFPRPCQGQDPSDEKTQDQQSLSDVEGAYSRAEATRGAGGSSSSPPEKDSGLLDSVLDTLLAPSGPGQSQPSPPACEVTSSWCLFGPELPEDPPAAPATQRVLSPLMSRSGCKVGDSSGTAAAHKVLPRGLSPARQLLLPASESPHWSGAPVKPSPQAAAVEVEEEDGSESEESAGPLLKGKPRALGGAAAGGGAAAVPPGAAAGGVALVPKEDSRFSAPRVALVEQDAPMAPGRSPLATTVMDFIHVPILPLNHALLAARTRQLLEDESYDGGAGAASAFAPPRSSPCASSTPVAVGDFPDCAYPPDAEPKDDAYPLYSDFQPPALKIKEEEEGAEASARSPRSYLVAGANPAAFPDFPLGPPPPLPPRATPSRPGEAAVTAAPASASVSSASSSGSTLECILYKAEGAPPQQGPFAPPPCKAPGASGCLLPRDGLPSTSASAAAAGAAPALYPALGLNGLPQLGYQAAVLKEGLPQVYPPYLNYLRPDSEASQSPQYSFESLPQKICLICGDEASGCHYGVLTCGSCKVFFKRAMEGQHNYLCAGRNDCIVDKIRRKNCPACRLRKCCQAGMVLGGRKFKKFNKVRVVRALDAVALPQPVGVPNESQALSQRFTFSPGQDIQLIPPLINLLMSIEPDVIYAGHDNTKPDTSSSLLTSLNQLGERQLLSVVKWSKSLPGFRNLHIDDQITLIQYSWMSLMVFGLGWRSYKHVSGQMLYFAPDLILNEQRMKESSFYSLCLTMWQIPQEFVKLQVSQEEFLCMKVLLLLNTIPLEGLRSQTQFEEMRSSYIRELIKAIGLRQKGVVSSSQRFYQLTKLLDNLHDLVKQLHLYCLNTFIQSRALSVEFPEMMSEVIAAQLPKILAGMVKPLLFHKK

COc1ccnc(CS(=O)c2nc3cc(OC(F)F)ccc3[nH]2)c1OC (configuration not stated)
not listed: [9] | [10]
inactive: all other assays above

CC(=O)c1cnccn1
inactive: all assays above

CN1C(C)(C)CC(O)CC1(C)C
not listed: [9] | [10]
inactive: all other assays above

CCCCCCCCCCCCCCCCCCO
inactive: all assays above

Clc1cc(Cl)cc(Cl)c1
inactive: all assays above

[O-][n+]1cccc(CO)c1
inactive: all assays above

NCCCC[C@H](N[C@@H](CCc1ccccc1)C(=O)O)C(=O)N1CCC[C@H]1C(=O)O
not listed: [9] | [10]
inactive: all other assays above

CC(COc1ccccc1)NN (configuration not stated)
not listed: [8] | [9] | [10]
inactive: all other assays above

CCOC(=O)C1=NOC(c2ccccc2)(c2ccccc2)C1
inactive: all assays above

CCCC[N+](C)(CCCC)CCCC
not listed: [9] | [10]
inactive: all other assays above

c1ccc(Cc2ccccc2)cc1
inactive: all assays above

CC(C#N)(CCC(=O)O)N=NC(C)(C#N)CCC(=O)O (configuration not stated)
inactive: all assays above

CC(C)(CCC(=O)O)C(=O)O
inactive: all assays above

C[N+]1(C)CCCC(OC(=O)C(O)(c2ccccc2)c2ccccc2)C1 (configuration not stated)
active: [2] 15 µM
not listed: [9] | [10]
inactive: all other assays above

NS(=O)(=O)Cc1noc2ccccc12
not listed: [9] | [10]
inactive: all other assays above

CCOc1ccccc1OCC
not listed: [9] | [10]
inactive: all other assays above

C1CCC2=NCCCN2CC1
not listed: [9] | [10]
inactive: all other assays above

CC(C)NNC(=O)c1ccncc1
not listed: [9] | [10]
inactive: all other assays above

CCOC(=O)c1ccccc1
inactive: all assays above

C[C@@H]1CCC[C@H](C)N1
not listed: [9] | [10]
inactive: all other assays above

Cc1ccccc1N=C(N)N=C(N)N
inactive: all assays above

CCCC(C)C(=O)OCC (configuration not stated)
inactive: all assays above

CC(=O)Nc1ccc(OCC(O)CNC(C)C)cc1 (configuration not stated)
inactive: all assays above

CC[N+](CC)(CC(=O)Nc1c(C)cccc1C)Cc1ccccc1 (tested in a mixture with another compound)
not listed: [9] | [10]
inactive: all other assays above

C=CCCCCCCCCC(=O)OCC
not listed: [8] | [9] | [10]
inactive: all other assays above

Reference: PubChem BioAssay (Tox21)
